Screens (PubChem)
mHTT-CaM PPI inh = mutant huntingtin-calmodulin interaction inhibitors – biochemical, AlphaScreen, primary screen; AlphaScreen His-mHTT/GST-CaM binding, luminescence; inhibition, % at 15 µM; 190,000 compounds, 3.6% hits; AID 1671202, 2021;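 further: 0% = both proteins with DMSO and 100% = one protein alone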
Pf apPOL inh = Pf-apPOL inhibitors, biochemical, fluorescence; 210,000 compounds, 0.25% hits; Recombinant Pf-apPOL, molecular beacon fluorescence, 1.5 h; Plasmodium falciparum apicoplast DNA polymerase (apPOL); AID 1794808, 2022; inhibition, % at 10 µM
An asterisk follows results filed as active; / = no result given. Many of the other results were omitted from the sample, so hits are more common in it than they were. No stated cut-off is given here; in the data, active means inhibition above about 50%; inactive means the rest.

SMILES	mHTT-CaM PPI inh	Pf apPOL inh
CC(C)CNC(=O)c1cncc(-c2csc3ccccc23)c1	3.8	2.6
COc1cccc(CN2CCc3c(cc(C(=O)NCc4cccnc4)n3C)C2)c1	9.3	-4.7
CCOc1ccc(/C=c2\sc3ncnn3c2=O)cc1OC	0.0	-0.4
CCN(CC)c1ccc2cc(C(N)=O)c(=Nc3ccccc3C)oc2c1	54.0*	2.1
COc1cc(/C=C2/C(=O)N(c3ccccc3)N=C2C)cc(Br)c1O	55.0*	7.1
CCCN(CC1CC1)c1cc2c(c3c1ccn3C)C1CCC2O1 (centres undefined)	39.8	-4.3
O=[N+]([O-])c1ccc(-c2csc(N3CCCC3)n2)cc1	-1.6	-2.2
O=C1N/C(=C\c2ccc(O)c(Cl)c2)C(=O)N1Cc1ccc(Br)cc1	32.0	-6.8
CCN(CC)Cc1c(O)ccc2c1OC(=Cc1cccc(Cl)c1)C2=O	53.3*	-2.2
Cc1ccccc1-n1nc2c(c1NC(=O)c1ccc(Cl)cc1)CSC2	71.0*	-1.8
O=C(Cc1ccc(F)cc1)N1CCCC1c1nc(-c2cccc(Cl)c2)no1 (centres undefined)	19.9	-1.6
O=C(Cc1ccc(F)cc1)Nc1ccc(N2CCCC2=O)cc1	-5.6	-158.5
CC(=O)Nc1ccc(C2(C(=O)NCC3CC3)CCCCC2)cc1	4.3	-2.4
O=C(Nc1cccc(C(F)(F)F)c1)N1CC2CCCN2c2ccccc21 (centres undefined)	80.8*	0.0
CC(NC(=O)C(=O)Nc1ccon1)c1ccccc1 (centres undefined)	-14.5	-8.0
COc1cc([N+](=O)[O-])cc2c1OC1(C=C2)N(C)c2ccccc2C1(C)C (centres undefined)	71.0*	-14.5
O=[N+]([O-])c1ccc(S(=O)(=O)N2CCCCCC2)cc1	2.3	3.1
NC(=O)N1c2ccccc2C=Cc2ccccc21	/	2.0
Cc1cccc(-c2ccc(C=O)o2)c1Cl	9.2	-2.6
CC1(C(=O)NCc2ccccc2)CCCN(C(=O)Nc2ccc(F)c(Cl)c2)C1 (centres undefined)	-1.4	-0.4
COc1cc2c(C)[nH]c(=O)c(CC(=O)Nc3ccccc3)c2cc1OC	64.8*	-3.4
CC(C)n1cc2cc(C(=O)N3CCOCC3)sc2c1	1.7	-3.6
COc1ccc(/C=C2/C(=O)N(c3ccc(Cl)c(Cl)c3)N=C2C)cc1[N+](=O)[O-]	12.0	2.3
COCCNc1nc(SCC(=O)Nc2cccc(C(F)(F)F)c2)nc2ccccc12	67.0*	-2.3
CN(C)CCNC(=O)c1cn2cc(-c3ccc(F)c(Cl)c3)ccc2n1	93.3*	11.1
SMILES	mHTT-CaM PPI inh	Pf apPOL inh
O=C(Nc1nnc2ccccn12)c1ccccc1Br	100.3*	-3.0
Cc1ccc(C(=O)NN(C)C)o1	-2.9	/
Cn1c(C(=O)N2CCN(c3ccc(F)cc3)CC2)cc2c1CCN(Cc1ccccc1)C2	84.8*	3.4
CCN(Cc1ccccc1)S(=O)(=O)c1cc(C(=O)Nc2ccc(F)c(F)c2)ccc1F	-26.0	53.4*
Cc1ccc(NC(=O)C2CCCN(c3cnn(C)c(=O)c3)C2)c(C)c1 (centres undefined)	0.0	-0.8
Cc1ccc(-n2cc(-c3ccccc3)c3c(NCC4CCCO4)ncnc32)cc1 (centres undefined)	56.0*	-10.7
Cn1nc(C(=O)NCc2ccccc2)c2c1CCN(C(=O)c1ccccc1Cl)C2	34.2	-9.8
COc1ccc(C2C(C(=O)Nc3ccccn3)c3cc(OC)c(OC)cc3C(=O)N2C)cc1 (centres undefined)	-1.0	-1.8
CCCCNC(=O)CC1CCN(S(=O)(=O)c2ccc(Cl)s2)CC1	-6.5	0.9
COc1ccc(C(Nc2cc(C)ccn2)c2ccc3ccc(C)nc3c2O)cc1OC (centres undefined)	96.0*	-55.0
COc1ccc(C2=N/C(=C\c3ccccc3)C(=O)O2)cc1Br	-8.0	3.1
O=C1Nc2cc(C(=O)N3CCN(c4ccc(Cl)cc4)CC3)ccc2N2CCCCC12 (centres undefined)	26.6	2.2
O=[N+]([O-])c1ccc(OC2=C(c3ccccc3)N3CCN=C3S2)cc1	33.0	-2.4
Cc1ccc(S(=O)(=O)Nc2cc(C(=O)NCc3cccnc3)ccc2N2CCCCC2)cc1	20.0	-18.9
COCCn1cc2c3c(cccc31)CN(C(=O)c1ccc(Br)o1)CC2	75.8*	-7.3
Cc1cc(O)c(C=Nc2cc(Cl)ccc2O)cc1C	52.0*	-8.5
COc1cc2c(c(OC)c1[N+](=O)[O-])C=CC1(O2)N(C)c2ccccc2C1(C)C (centres undefined)	32.0	3.3
O=C(Nc1ccc(O)c(-c2nc3ccccc3s2)c1)c1ccc([N+](=O)[O-])cc1	-1.1	-0.2
O=C(O)c1cccc(Nc2nc(-c3ccccc3)cs2)c1	15.8	1.2
O=S(=O)(NCCSC1CCCCC1)c1ccc2c(c1)OCCO2	-3.5	2.7
COc1cc(OC)c(OC)cc1CNc1ccc([N+](=O)[O-])cc1C	4.5	-10.0
O=C(CC1Sc2ccccc2NC1=O)NNC(=O)c1cc(C(F)(F)F)cc(C(F)(F)F)c1 (centres undefined)	/	58.4*
Fc1ccc(-c2ccc(CNCc3ccco3)o2)cc1	8.9	-1.7
O=C1CCCC2=C1C(c1ccc3c(c1)OCO3)n1nc(-c3cccc(Cl)c3)nc1N2 (centres undefined)	18.8	-2.2
Cc1ccc(NC(=O)c2cc(N3C(=O)C=CC3=O)ccc2Cl)cc1C	92.0*	-3.6
SMILES	mHTT-CaM PPI inh	Pf apPOL inh
COc1ccc(NC(=O)C2CCN(c3cc(N4CCCC4)ncn3)CC2)cc1Cl	53.8*	-6.4
O=[N+]([O-])c1ccc(Cl)c(Nc2nc3nonc3nc2Nc2cc([N+](=O)[O-])ccc2Cl)c1	98.3*	/
NNc1nc(-c2ccccc2)c2cc(Br)ccc2n1	76.4*	-9.6
O=C(NC1CC1)C1CCC(c2ccccc2)N(C(=O)c2ccc(Cl)cc2)C1 (centres undefined)	5.6	-7.1
CN1CCN(S(=O)(=O)c2cc(C(=O)Nc3ccccc3[N+](=O)[O-])ccc2Cl)CC1	10.6	-10.9
Cc1nnc(SCCC(=O)Nc2ccccc2C(F)(F)F)s1	3.0	3.5
O=C(NCc1c(Cl)cccc1Oc1ccccc1)c1c(F)cccc1F	/	-2.9
FC(F)(F)c1cccc(Cc2cccc(C(F)(F)F)c2)c1	/	-0.1
Cc1cc([N+](=O)[O-])ccc1NCc1c[nH]c2ccccc12	68.6*	1.5
Cc1ccc(CNC(=O)C2(C)CCCN(C(=O)c3ccc(Br)cc3)C2)cc1 (centres undefined)	12.4	4.7
O=C(NCC(O)c1ccoc1)NC1CCCCC1 (centres undefined)	-0.5	-2.8
CC(C)Sc1cccc(-c2nnc(NC(=O)c3cnccn3)o2)c1	4.3	0.2
CCN1c2ccccc2-n2cccc2C12CCN(C(=O)Nc1ccccc1C)CC2	4.1	-2.3
CC1=NS(=O)(=O)c2cccnc2N1c1ccc(C)c(C)c1	-8.3	0.9
